# Several values for one entry are separate records, joined by “and”; a condition that tells them apart may be missing. Equal values may be shown once. More than one record can exist for a structure, and the calls need not agree. Activity calls are given as the source filed them.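 Rule for the calls, unless noted: active = growth inhibition above 50% at the single 2 µM test dose, taken to imply half-maximal potency below 2 µM; inactive = the rest.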
# Test: antimalarial activity against Dd2 strain (AID 2302);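 note: 0% = DMSO untreated growth and 100% = chloroquine plus artemisinin killed control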
# Conditions: P. falciparum Dd2 in RBCs, LDH growth readout, 72 h; at 2 µM; stronger effect = higher value
row,SMILES,growth inhibition
1,CC[C@H]1CN2CC[C@H]1C[C@H]2[C@H](O)c1cc(-c2ccccc2F)nc2ccc(OC)cc12,98% (active)
2,O=C(CNC1CCCCC1)c1ccc(O)c(O)c1,99% (active)
3,CCCc1c(C(=O)NC2CCC(CN3CCC(c4c[nH]c5ccccc45)CC3)CC2)cnn1-c1c(Cl)cc(Cl)cc1Cl (stereo not given),49% (inactive)
4,CC[C@H]1CN2CC[C@H]1C[C@H]2[C@H](O)c1ccnc2ccc(OC)cc12,62% (active)
5,Oc1ccccc1CNCC(O)c1cccc(C(F)(F)F)c1 (stereo not given),97% (active)
6,CN1CC=C(c2c[nH]c3ccc(Br)cc23)CC1,80% (active)
7,[O-]c1n[n+](C2CCCCC2)no1,82% (active)
8,OC(CNCc1ccccc1OC(F)F)c1cccc(C(F)(F)F)c1 (stereo not given),52% (active)
9,CCC1(C)CC(CCNCc2ccccc2O)(c2ccc(F)cc2)CCO1 (stereo not given),32% (inactive)
10,CC[C@@]1(O)C(=O)OCc2c1cc1n(c2=O)Cc2c-1nc1cc3c(cc1c2CN1CCOCC1)OCO3,80% (active)
11,COCCSc1ccc(CC(C)NCC(O)c2cccc(Cl)c2)cc1 (stereo not given),73% (active)
12,CN(c1cc(NC(=O)c2ccc(F)cc2)ccn1)C1CCN(Cc2cccc(O)c2)CC1,82% (active)
13,CC(Cc1ccc(Sc2ccccc2)cc1)NCC(O)c1cccc(C(F)(F)F)c1 (stereo not given),53% (active)
14,C[C@@H](CC1CCCCC1)NCc1ccccc1O,67% (active)
15,CC(C)CNCc1cccc(-c2ccc(CN(C(=O)Nc3ccccc3)C3CCN(Cc4ccccc4)CC3)cc2)c1,61% (active)
16,Cc1[nH]c2ccccc2c1C1=CCN(C[C@H]2C[C@@H]2C(=O)c2ccccc2)CC1,88% (active)
17,CCCCCOc1ccc(CC(C)NCC(O)c2cccc(Cl)c2)cc1 (stereo not given),99% (active)
18,Cc1[nH]c2cc(Cl)ccc2c1C1=CCN(CCN2CCOc3c(Br)cccc3C2=O)CC1,58% (active)
19,COc1ccc(O)c(CN2CCN(c3cc(C)ccc3C)CC2)c1,86% (active)
20,O=C(CCCCCc1ccccc1)NC1CCC(CN2CCC(c3c[nH]c4ccccc34)CC2)CC1 (stereo not given),5% (inactive)

row,SMILES,growth inhibition
1,CC(=O)C1(c2ccccc2)CCN(CCC(NC(=O)c2cc(C(F)(F)F)cc(C(F)(F)F)c2)c2ccc(Cl)c(Cl)c2)CC1 (stereo not given),82% (active)
2,C/C=C1\CN2CC[C@H]1C[C@@H]2[C@@H](O)c1ccnc2ccc(O)cc12,-1% (inactive)
3,O=C(/C=C/c1cccc(F)c1)NC1CCC(CN2CCC(c3c[nH]c4ccccc34)CC2)CC1 (stereo not given),31% (inactive) and 28% (inactive)
4,CC[C@H]1CN2CC[C@@H]1C[C@H]2[C@H](O)c1cc(N2CCC(O)CC2)nc2ccc(OC)cc12,92% (active)
5,COc1ccc(CN2CCN(CCOC(c3ccc(F)cc3)c3ccc(F)cc3)CC2)c(O)c1,97% (active)
6,CC[C@H]1CN2CC[C@@H]1C[C@H]2[C@H](O)c1cc(-c2cc(Cl)cc(Cl)c2)nc2ccc(OC)cc12,97% (active)
7,CS(=O)(=O)Nc1ccc2[nH]cc(C3C[C@H]4CC[C@@H](C3)N4CC3CCC(NC(=O)/C=C/c4ccc(Cl)c(Cl)c4)CC3)c2c1 (stereo not given in full),50% (active)
8,CC(C)CNCc1ccc(-c2cccc(CN(C(=O)Nc3ccccc3)C3CCN(Cc4ccccc4)CC3)c2)cc1,95% (active)
9,CN(c1cc(NC(=O)c2cccs2)ccn1)C1CCN(Cc2cccc(F)c2)CC1,95% (active)
10,C[C@@H](NC(C)(C)C)[C@H](O)c1ccc(Cl)c(C(F)(F)F)c1,97% (active)
11,CC(=O)N(Cc1cccc(-c2cccc(CNCCc3ccccc3)c2)c1)C1CCN(Cc2ccccc2)CC1,57% (active)
12,CC[C@H]1CN2CC[C@@H]1C[C@H]2[C@H](O)c1cc(-c2ccc(F)cc2)nc2ccc(O)cc12,99% (active)
13,O=C(Nc1ccccc1OC(F)(F)F)NC1CCC(CN2CCC(c3c[nH]c4ccccc34)CC2)CC1 (stereo not given),60% (active) and 70% (active)
14,COCC(=O)N(Cc1cccc(-c2ccc(CNCCc3ccccc3)cc2)c1)C1CCN(Cc2ccccc2)CC1,45% (inactive)
15,O=C(c1cccs1)N(Cc1cccc(-c2ccc(CNC3CCCC3)cc2)c1)C1CCN(Cc2ccccc2)CC1,74% (active)
16,O=C(C=Cc1ccc(-c2ccccc2)cc1)NC1CCC(CN2CCC(c3c[nH]c4ccccc34)CC2)CC1 (stereo not given),85% (active) and 98% (active)
17,CN(Cc1ccccc1)C1CCN(CCc2c[nH]c3ccc(F)cc23)CC1,91% (active)
18,CC(C)CNCc1cccc(-c2cccc(CN(C(=O)NC3CCCCC3)C3CCN(Cc4ccccc4)CC3)c2)c1,87% (active)
19,CC[C@H]1CN2CC[C@H]1C[C@H]2[C@H](O)c1cc(-c2cccc(Cl)c2)nc2ccc(OC)cc12,99% (active)
20,Oc1cc2c(cc1CN1CCN(Cc3ccccc3)CC1)CCC2,92% (active)

# Test: HepG2 cytotoxicity, primary screen, cytotoxicity control for P. falciparum antimalarial project, cell-based, ATP luminescence (AID 2303;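 active = inhibition above 50%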;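 note: 0% = DMSO wells and 100% = digitonin-killed cells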)
# Conditions: HepG2 viability, 24-48 h, at 10 µM, stronger effect = higher value
row,SMILES,inhibition
1,CC[C@H]1CN2CC[C@H]1C[C@H]2[C@H](O)c1cc(-c2ccccc2F)nc2ccc(OC)cc12,13% (inactive)
2,O=C(CNC1CCCCC1)c1ccc(O)c(O)c1,61% (active)
3,CCCc1c(C(=O)NC2CCC(CN3CCC(c4c[nH]c5ccccc45)CC3)CC2)cnn1-c1c(Cl)cc(Cl)cc1Cl (stereo not given),41% (inactive)
4,CC[C@H]1CN2CC[C@H]1C[C@H]2[C@H](O)c1ccnc2ccc(OC)cc12,-8% (inactive)
5,Oc1ccccc1CNCC(O)c1cccc(C(F)(F)F)c1 (stereo not given),1% (inactive)
6,CN1CC=C(c2c[nH]c3ccc(Br)cc23)CC1,-3% (inactive)
7,[O-]c1n[n+](C2CCCCC2)no1,-13% (inactive)
8,OC(CNCc1ccccc1OC(F)F)c1cccc(C(F)(F)F)c1 (stereo not given),2% (inactive)
9,CCC1(C)CC(CCNCc2ccccc2O)(c2ccc(F)cc2)CCO1 (stereo not given),20% (inactive)
10,CC[C@@]1(O)C(=O)OCc2c1cc1n(c2=O)Cc2c-1nc1cc3c(cc1c2CN1CCOCC1)OCO3,81% (active)
11,COCCSc1ccc(CC(C)NCC(O)c2cccc(Cl)c2)cc1 (stereo not given),2% (inactive)
12,CN(c1cc(NC(=O)c2ccc(F)cc2)ccn1)C1CCN(Cc2cccc(O)c2)CC1,3% (inactive)
13,CC(Cc1ccc(Sc2ccccc2)cc1)NCC(O)c1cccc(C(F)(F)F)c1 (stereo not given),-1% (inactive)
14,C[C@@H](CC1CCCCC1)NCc1ccccc1O,9% (inactive)
15,CC(C)CNCc1cccc(-c2ccc(CN(C(=O)Nc3ccccc3)C3CCN(Cc4ccccc4)CC3)cc2)c1,41% (inactive)
16,Cc1[nH]c2ccccc2c1C1=CCN(C[C@H]2C[C@@H]2C(=O)c2ccccc2)CC1,18% (inactive)
17,CCCCCOc1ccc(CC(C)NCC(O)c2cccc(Cl)c2)cc1 (stereo not given),0% (inactive)
18,Cc1[nH]c2cc(Cl)ccc2c1C1=CCN(CCN2CCOc3c(Br)cccc3C2=O)CC1,1% (inactive)
19,COc1ccc(O)c(CN2CCN(c3cc(C)ccc3C)CC2)c1,7% (inactive)
20,O=C(CCCCCc1ccccc1)NC1CCC(CN2CCC(c3c[nH]c4ccccc34)CC2)CC1 (stereo not given),34% (inactive)

row,SMILES,inhibition
1,CC(=O)C1(c2ccccc2)CCN(CCC(NC(=O)c2cc(C(F)(F)F)cc(C(F)(F)F)c2)c2ccc(Cl)c(Cl)c2)CC1 (stereo not given),9% (inactive)
2,C/C=C1\CN2CC[C@H]1C[C@@H]2[C@@H](O)c1ccnc2ccc(O)cc12,-10% (inactive)
3,O=C(/C=C/c1cccc(F)c1)NC1CCC(CN2CCC(c3c[nH]c4ccccc34)CC2)CC1 (stereo not given),39% (inactive) and 35% (inactive)
4,CC[C@H]1CN2CC[C@@H]1C[C@H]2[C@H](O)c1cc(N2CCC(O)CC2)nc2ccc(OC)cc12,15% (inactive)
5,COc1ccc(CN2CCN(CCOC(c3ccc(F)cc3)c3ccc(F)cc3)CC2)c(O)c1,6% (inactive)
6,CC[C@H]1CN2CC[C@@H]1C[C@H]2[C@H](O)c1cc(-c2cc(Cl)cc(Cl)c2)nc2ccc(OC)cc12,0% (inactive)
7,CS(=O)(=O)Nc1ccc2[nH]cc(C3C[C@H]4CC[C@@H](C3)N4CC3CCC(NC(=O)/C=C/c4ccc(Cl)c(Cl)c4)CC3)c2c1 (stereo not given in full),3% (inactive)
8,CC(C)CNCc1ccc(-c2cccc(CN(C(=O)Nc3ccccc3)C3CCN(Cc4ccccc4)CC3)c2)cc1,48% (inactive)
9,CN(c1cc(NC(=O)c2cccs2)ccn1)C1CCN(Cc2cccc(F)c2)CC1,-1% (inactive)
10,C[C@@H](NC(C)(C)C)[C@H](O)c1ccc(Cl)c(C(F)(F)F)c1,-1% (inactive)
11,CC(=O)N(Cc1cccc(-c2cccc(CNCCc3ccccc3)c2)c1)C1CCN(Cc2ccccc2)CC1,22% (inactive)
12,CC[C@H]1CN2CC[C@@H]1C[C@H]2[C@H](O)c1cc(-c2ccc(F)cc2)nc2ccc(O)cc12,25% (inactive)
13,O=C(Nc1ccccc1OC(F)(F)F)NC1CCC(CN2CCC(c3c[nH]c4ccccc34)CC2)CC1 (stereo not given),33% (inactive) and 35% (inactive)
14,COCC(=O)N(Cc1cccc(-c2ccc(CNCCc3ccccc3)cc2)c1)C1CCN(Cc2ccccc2)CC1,44% (inactive)
15,O=C(c1cccs1)N(Cc1cccc(-c2ccc(CNC3CCCC3)cc2)c1)C1CCN(Cc2ccccc2)CC1,20% (inactive)
16,O=C(C=Cc1ccc(-c2ccccc2)cc1)NC1CCC(CN2CCC(c3c[nH]c4ccccc34)CC2)CC1 (stereo not given),43% (inactive) and 97% (active)
17,CN(Cc1ccccc1)C1CCN(CCc2c[nH]c3ccc(F)cc23)CC1,28% (inactive)
18,CC(C)CNCc1cccc(-c2cccc(CN(C(=O)NC3CCCCC3)C3CCN(Cc4ccccc4)CC3)c2)c1,32% (inactive)
19,CC[C@H]1CN2CC[C@H]1C[C@H]2[C@H](O)c1cc(-c2cccc(Cl)c2)nc2ccc(OC)cc12,16% (inactive)
20,Oc1cc2c(cc1CN1CCN(Cc3ccccc3)CC1)CCC2,1% (inactive)
